Tau ThT inhib: inhibitors of human tau fibril formation, thioflavin T binding; AID 1460; P10636; 270,000 tested, 2.1% active; recombinant tau K18 P301L, heparin-induced fibrillization, ThT fluorescence; Potency, µM (series often up to 57.4 µM), for inactives: at the top dose activity, negative = inhibition, most hits filed as inhibitors; also: nearly all actives have a fitted effect of over 55% in size
Target sequence (P10636 561-689 P618L limits assumed): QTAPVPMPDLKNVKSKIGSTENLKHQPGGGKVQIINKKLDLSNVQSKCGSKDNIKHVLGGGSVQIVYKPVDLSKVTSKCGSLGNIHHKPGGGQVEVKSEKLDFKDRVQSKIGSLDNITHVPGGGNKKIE
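Fibril formation assay: tau K18 P301L at 15 uM with trace Alexa 594 label, heparin inducer 20 uM, pH 7 sodium acetate buffer, 37 C for 6 hr; endpoint ThT signal.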
RORgamma inh: ROR gamma (mouse) transcription inhibition | P51450 | Drosophila S2 Gal4-RORgamma UAS-luciferase reporter, 20 h | Potency, µM (top dose mostly 53.6 µM), without a hit: top-dose activity change, negative = inhibition, actives largely listed as inhibitors | 310,000 tested, 5.4% active; also: nearly all actives have a fitted effect of over 60% in size
Target sequence (P51450 whole entry, looked up, the tested form may be a part): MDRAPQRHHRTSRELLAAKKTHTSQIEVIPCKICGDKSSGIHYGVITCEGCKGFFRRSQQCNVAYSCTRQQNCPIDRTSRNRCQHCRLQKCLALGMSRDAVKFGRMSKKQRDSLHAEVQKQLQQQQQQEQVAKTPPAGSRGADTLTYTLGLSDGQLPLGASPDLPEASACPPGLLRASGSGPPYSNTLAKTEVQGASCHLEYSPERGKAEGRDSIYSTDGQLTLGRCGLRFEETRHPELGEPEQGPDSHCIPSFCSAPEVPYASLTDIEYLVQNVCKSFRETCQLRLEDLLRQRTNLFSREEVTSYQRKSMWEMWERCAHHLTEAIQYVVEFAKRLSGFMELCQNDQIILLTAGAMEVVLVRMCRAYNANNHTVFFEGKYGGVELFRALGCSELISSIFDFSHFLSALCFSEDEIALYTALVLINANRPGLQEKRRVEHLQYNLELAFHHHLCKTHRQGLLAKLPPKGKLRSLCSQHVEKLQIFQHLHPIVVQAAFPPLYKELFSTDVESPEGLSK
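Using a luciferase readout, inhibitors were identified by reduced reporter activity in Drosophila cells coexpressing a copper-inducible Gal4–ROR gamma fusion and UAS-driven Photinus luciferase, incubated 20 hr after 700 uM copper sulfate.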
Tau fibril FP: inhibitors of human tau fibril formation; K18 P301L tau heparin fibrillization, Alexa594 FP, 6 h; Potency, µM (titrated, usually from 57.7 µM), without a hit: at the highest dose activity, negative = inhibition, actives largely listed as inhibitors; 280,000 tested, 0.39% active; also: nearly all actives have a fitted effect of over 55% in size
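Heparin (20 uM) drove fibril formation of recombinant tau K18 P301L, 15 uM unlabeled with 0.24 uM Alexa 594 label, for 6 hr at 37 C in 100 mM sodium acetate pH 7. Fluorescence polarization (555/632 nm) read 1 hr after 30 uM ThT.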
Tau fluor cs: counter-screen for tau fibril formation inhibitors; AID 1463; tau K18 P301L Alexa594 fluorescence, heparin fibrillization; Potency, µM (highest dose often 57.7 µM), for the others: at the highest dose activity change, negative = decrease; 280,000 tested, 0.93% active; also: nearly all actives have a fitted effect of over 55% in size
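Human tau K18 P301L (15 uM unlabeled, 0.24 uM Alexa 594-labeled) in 100 mM sodium acetate pH 7 with 20 uM heparin, 6 hr at 37 C. ThT 30 uM added, 1 hr ambient; Alexa 594 FP and total fluorescence read at 555/632 nm.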
Gal4-VP16 FLuc: counter-screen for ROR gamma inhibitors: Gal4-VP16 reporter. Drosophila S2 Gal4-VP16 UAS-luciferase, luminescence, 20 h. Potency, µM (titrated, usually from 53.6 µM), for the others: at the top dose activity, negative = inhibition, usual class: inhibitors. 310,000 tested, 3.5% active. AID 2546;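 also: Gal4-VP16 expression switched on by copper sulfate through the metallothionein promoter; nearly all actives have a fitted effect of over 50% in size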
Numbers without * were called inactive; ? = inconclusive; nt = not tested or not shown; [ ] = remark or other dose. Compounds with a hit are over-represented: about 7.3% of the library has one in this group of screens. Calls follow the shape of the dose curve; as a rule, active = well fitted curve in the direction sought with a large enough effect; inconclusive = small, poorly fitted or top-dose-only effect, or another doubt; inactive = no such curve, though single readings can be large; an effect the other way counts as inactive or inconclusive. % is scaled to controls: 0 for no effect and ±100 for the full control effect; potency is read from the fitted curve at half-maximal effect.

SMILES | Tau ThT inhib | RORgamma inh | Tau fibril FP | Tau fluor cs | Gal4-VP16 FLuc
Oc1ccc(N=Nc2n[nH]c(-c3ccc(Cl)cc3)n2)cc1 | 1.78µM* | -39.8% | 4.3% | ? | -3.4%
COc1ccc(C2=NN(C(C)=O)C(c3cn(-c4ccccc4)nc3-c3cccs3)C2)cc1 (configuration not stated) | -17.5% | nt | 2.7% | -17.7% | nt
CCC1=C(OC(=O)N(CC)CC)N2C(=O)OC(=NCCOC)[C@]2(C)[C@H]2C1=CC[C@H]1C(=O)N(CC(=O)OC)C(=O)[C@H]12 | -12.8% | -0.6% | -1.4% | -0.7% | 0.0%
CCC1CCCCN1C(=O)CCS(=O)(=O)c1cc2c(cc1C)NC(=O)CO2 (configuration not stated) | ? | nt | 4.9% | -26.5% | nt
COc1ccccc1Cn1c(=S)[nH]c2ccc(Br)cc2c1=O | nt | 2µM* | nt | nt | 5.62µM*
CN(C)c1ccc(N=Nc2ccc(S(N)(=O)=O)cc2)cc1 | nt | -38.0% | nt | nt | -29.9%
CCOc1cc(C(Nc2cc(C)ccn2)c2ccc3cccnc3c2O)ccc1OC (configuration not stated) | ? | nt | -12.9% | -9.4% | nt
CCOC(=O)c1nn(-c2ccc(F)cc2)c(=O)c(C#N)c1C | nt | 14.9%[1.91 µM] | nt | nt | -9.9%
CC(C)CCN1NC2(CCCC(C)C2)NC1=S (configuration not stated) | -9.7% | 7.08µM* | 0.1% | -9.6% | -29.7%
COc1cccc(N/C=C/C(=O)c2ccc(Cl)cc2)c1 | ? | 10µM* | -5.4% | ? | 12.6µM*
O=C1C=CC2=C3c4cc(O)c(O)cc4CC3(O)COC2=C1O (configuration not stated) | 3.16µM* | 2.7% | 7.94µM* | 3.98µM*[quencher] | -13.4%
CCc1ccccc1N(C)C(=O)c1nn(-c2ccc(OC)cc2)c(=O)c2c1c1ccccc1n2C | -14.8% | nt | -9.1% | -26.8% | nt
COc1cc2cc(CN(CCc3cccc(C)c3)C(=S)NCCCN(C)C)c(=O)[nH]c2cc1OC | -5.7% | -28.0% | -3.3% | -15.7% | -8.7%
C=CCCC(=O)Nc1nc(C)c(-c2csc(Nc3cccc(OC)c3)n2)s1 | 14.1µM* | ? | ? | ? | ?
O=C(NCc1ccco1)N1c2ccccc2Sc2ccccc21 | 4.1% | ? | 3.3% | 5.0% | 35.5µM*
COc1ccccc1N(CC(O)CN1CCCCC1)S(=O)(=O)c1ccc(C)cc1 (configuration not stated) | nt | 0.8% | nt | nt | 0.4%
O=C(c1ccccc1F)N1CCN(C(=O)C2CC2)CC1 | nt | -13.2% | nt | nt | 5.1%
CCOC(=O)c1nn(C23CC4CC(CC(C4)C2)C3)c2c1C(=O)N(c1ccc(C)cc1)C2=O | -19.3% | 11.2µM* | -4.4% | -4.5% | 7.08µM*
Cc1cc(C=C2C(=O)c3ccccc3C2=O)c(C)n1-c1ccc(C(=O)O)cc1 | 14.1µM* | -13.4% | -2.3% | 0.1% | 15.7%
CCCn1c(C)nc2cc(Cl)c(N3CCN(c4nc(-c5ccc(C)cc5)cs4)CC3)cc21 | nt | 4.47µM* | nt | nt | ?
Cc1ccc(-n2nc(-c3ccccc3)cc2Nc2ccccc2N)cc1 | ? | -4.9% | 13.0% | ? | -4.7%
Cc1ccccc1C(=O)/C(C#N)=N/Nc1c(C)n(C)n(-c2ccccc2)c1=O | ? | 8.91µM* | -15.0% | -19.0% | 20µM*
Cc1ccc(Nc2nnc(SCC(=O)c3ccc(Br)s3)s2)c(C)c1 | ? | 35.5µM* | 12.1% | -28.3% | ?
C(=N\Nc1ccccc1)/c1nc2ccccc2s1 | ? | 0.7% | ? | 12.6µM*[quencher] | 3.5%
CC(C)C[C@@H](CC(=O)N[C@@H](CCCN)CC(=O)N[C@@H]1CCNC[C@H]1C(=O)N[C@H](CC(=O)N[C@@H](CCC(=O)O)CC(=O)O)CC(C)C)NC(=O)[C@@H]1CCCC[C@H]1N | -8.2% | 8.0% | 1.8% | -1.9% | -2.4%
SMILES | Tau ThT inhib | RORgamma inh | Tau fibril FP | Tau fluor cs | Gal4-VP16 FLuc
COc1ccc(C(=O)N/N=C/c2c[nH]c3ccccc23)cc1 | nt | -0.5% | nt | nt | 3.4%
CCOc1ccc(C(=O)/C=C/c2ccc(OC)c(OC)c2)cc1 | ? | 7.7% | 0.4% | -16.0% | 0.3%[10 µM]
CCn1c2ccccc2c(=O)c2ccccc21 | -9.8% | -24.9% | 3.5%[2.34 µM] | 10.5%[2.34 µM] | 17.9%
Cc1ccn2c(=O)cc(COc3ccc(NC(=O)COc4ccc(Cl)cc4)cc3)nc2c1 | ? | nt | 0.4% | -6.5% | nt
COc1ccccc1NC(=O)CCCn1c(=S)[nH]c2ccccc2c1=O | 6.6% | 10µM* | -5.9% | -5.1% | ?
CC(C)CCNC(=O)c1ccc2c(c1)N(Cc1cccc(Cl)c1)C(=O)c1ccccc1S2 | 0.7% | nt | -7.8% | -8.1% | nt
O=S(=O)(/N=S1/CC=CCN1S(=O)(=O)c1ccccc1)c1ccccc1 (configuration not stated) | ? | 11.2µM* | ? | -0.8% | ?
COc1ccc(CC2=CC(=O)c3ccccc3C2=O)cc1 | nt | 7.08µM* | nt | nt | 10µM*
Cc1ccc(NC(=S)NC2CCCC2)c(C)c1 | nt | 7.08µM* | nt | nt | 6.31µM*
Cc1ccc(-c2csc(N/N=C/c3ccco3)n2)cc1 | 14.1µM* | -44.8% | 2.1% | ? | 6.4%
O=c1cc(C(Cl)(Cl)Cl)oc2c1ccc1ccccc12 | ? | 1.41µM* | -8.7% | -8.8% | 5.62µM*
O=C(/C=C/c1cccc(O)c1)c1ccc(N2CCOCC2)cc1 | 3.55µM* | 3.55µM* | -5.8% | ? | ?
COc1ccc(-c2nc(SCC(=O)Nc3ccc4c(c3)OCCO4)c(-c3ccc(C)cc3)[nH]2)cc1OC | ? | nt | 14.4% | 7.94µM*[quencher] | nt
Cc1ccsc1/C=N/NC(=O)c1nnn(-c2nonc2N)c1C(C)C | nt | 11.2µM* | nt | nt | 17.8µM*
COc1ccc(-c2ccc(N(C)C)cc2)cc1C1C2C=CCC(C)C2C(=O)N1Cc1ccccc1 (configuration not stated) | nt | -0.2% | nt | nt | 13.0%
Cc1occc1C(=O)N/N=C/c1ccccn1 | -10.7% | 10µM* | -8.7% | -5.4% | -26.1%
COc1cccc(CNC(=S)Nc2cccc(Cl)c2C)c1 | nt | 5.01µM* | nt | nt | 3.55µM*
CN(C)c1nc(NCc2ccccc2)nc(N/N=C/c2ccc(Cl)cc2Cl)n1 | -10.6% | 2.24µM* | -1.4% | -12.7% | -12.6%
COc1ccc(-c2[nH]c(-c3ccc(OC)c(OC)c3)nc2SCC(=O)Nc2ccccc2)cc1 | -6.7% | nt | 11.5% | 6.31µM*[quencher] | nt
S=c1[nH]nc(-c2ccncc2)n1/N=C/c1ccccc1 | -4.5% | ? | -2.7% | -6.3% | ?
O=C(Nc1nccs1)c1ccc2ccccc2n1 | nt | 7.08µM* | nt | nt | ?
C/C(CC(=O)Nc1ccc2c(c1)OCO2)=N\NC(=O)C(c1ccccc1)c1ccccc1 | -4.1% | 15.8µM* | 6.3% | -12.2% | ?
O=C(Nc1nnc(C2CC2)o1)c1ccc(S(=O)(=O)N2CCCc3ccccc32)cc1 | -2.7% | 0.316µM* | 9.0% | -7.5% | 0.708µM*
Cc1cc2c(c(=O)o1)C(c1cccs1)C(C#N)=C(N)O2 (configuration not stated) | ? | 14.1µM* | 0.0% | -3.0% | ?
CCn1c(=O)c2sccc2n2c(CCCC(=O)Nc3ccc(Oc4ccccc4)cc3)nnc12 | -10.0% | nt | 2.6% | ? | nt
Cc1ccc(-n2ncc3c2CCCC3NC(=O)c2csnn2)cc1C (configuration not stated) | nt | ? | nt | nt | 3.1%
COc1ccccc1CNC(=O)CCC1N=C2c3ccccc3N=C(SCc3ccc(Cl)cc3)N2C1=O (configuration not stated) | 3.5% | nt | 6.5% | 4.9% | nt

Screening results (PubChem BioAssay)
